The values below come from PubChem BioAssay AID2685 (National Center for Advancing Translational Sciences (NCATS), 2010).

The campaign covered roughly 320,000 compounds. About 2,100 (0.66%) were called active. Another 53% or so got no clear call; they are omitted. The call rests on the fitted dose curve; in most records, active means well fitted inhibition curve with a large enough effect in the signal ratio, with a control signal flat (not every such curve was filed as active); inconclusive means small, poorly fitted or top-dose-only effect, or effect the other way, or a change in a side signal; inactive means flat fitted curve, though single readings scatter; the % refers to the signal ratio. Many of the other results were omitted from the sample, so actives are more common in it than they were.
Potency means the concentration at half of the fitted maximal effect.

The test is described as follows: qHTS Assay for Lipid Storage Modulators in Drosophila S3 Cells.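 On cell number change: cells counted by Cell Tracker Red CMTPX staining in the red channel.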 On lipid storage change, negative = inhibition: on the % scale 0 is the no-effect control and ±100 the full control effect. The settings on record: BODIPY lipid droplet fluorescence, 18-24 h, cells fed with added oleic acid; cell number change: measured here: cell count max response; series mostly up to 46.1 µM; lipid storage change, negative = inhibition: at the top concentration. A digest of the protocol: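 Laser-scanning cytometry quantifies lipid droplet accumulation (500–530 nm total intensity; droplet/cell object ratio) in oleic acid-fed (400 uM added) Drosophila S3 cells treated with a concentration series. 20 uM Triacsin C defined 100% inhibition.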
For orientation: qHTS replaces the single test concentration by a dilution series.
On to `O=C1CC(c2ccco2)CC(O)=C1C=Nc1ccccc1-c1ccccc1` (centres undefined), for which the “lipid storage change, negative = inhibition” value was 2.69% (inactive) and the cell number change was determined as 5.01%.
Regarding `COc1ccc(-n2c(=O)c3ccccc3n(CC(=O)NC3CCCCC3)c2=O)c(OC)c1`, the “lipid storage change, negative = inhibition” value was 21.5% (inactive).
As to `Cc1ccc(NC2CCCN(C(=O)CN3C(=O)c4ccccc4C3=O)C2)cc1C` (centres undefined), the “lipid storage change, negative = inhibition” value was 18.6% (inactive) and the cell number change was 5.05%.
For the molecule `Cc1ccc(-n2c(C)cc(C(=O)COc3c(CO)cc(F)cc3CO)c2C)cc1C`, the Potency was 8.2 µM (active) and the cell number change was 4.17%.
Turning to `COc1ccc(NS(=O)(=O)c2cccc(C(=O)N3CCN(Cc4cc(OC)ccc4OC)CC3)c2)cc1`, the “lipid storage change, negative = inhibition” value is -13.2% (inactive) and the cell number change worked out at 1.47%.
In the same order, the values of `Cc1c2ccccc2nc2c(F)c(NCCO)c(F)c(F)c12` are -22.8% (inactive) and -2.87%.
As to `CCOC(=O)C(NC(=O)c1ccc(F)cc1)(Nc1sc2c(c1C(N)=O)CCC2)C(F)(F)F` (centres undefined), the “lipid storage change, negative = inhibition” value is 7.93% (inactive) and the cell number change worked out at -0.472%.
For `Cc1ccccc1NC(=O)C(=O)NC(C)CCc1ccccc1` (centres undefined), the Potency is 7.31 µM (active) and the cell number change was 7.44%.
Regarding `N#Cc1ccccc1S(=O)(=O)N1CCN(S(=O)(=O)c2ccc(Br)c(C(=O)O)c2)CC1`, the “lipid storage change, negative = inhibition” value was -3.74% (inactive).
As to `CC(C)n1c(SCC(=O)N2CCN(C)CC2)nc2c1c(=O)n(C)c(=O)n2C`, the call was inactive and the cell number change is 1.32%.
Regarding `CC(C)(C)C#CCn1c(/C=[N+](\[O-])C2CCCCC2)nc2ccccc21`, the “lipid storage change, negative = inhibition” value was 24% (inactive) and the cell number change turned out to be -20.4%.
Regarding `O=C(NCCc1ccc(Cl)cc1)c1ccc2c(c1)OCO2`, the “lipid storage change, negative = inhibition” value is -3.03% (inactive).
For the molecule `COc1cc(C(=O)Nc2cccc(-c3nc4ccccc4o3)c2C)cc(OC)c1OC`, the “lipid storage change, negative = inhibition” value was 8.65% (inactive) and the cell number change was found to be -6.82%.
Turning to `CC(C)CNC(=O)NC(=O)COC(=O)C1CSC2(c3ccc(F)cc3)CCC(=O)N12` (centres undefined), the molecule was called inactive and the cell number change was 5.71%.
As to `O=C1c2cc3ccccc3c(-c3ccccc3)c2C(=O)N1c1ccccn1`, the Potency is 23.1 µM (active) and the cell number change was -7.79%.
With `O=C(Nc1nc(-c2ccc(Cl)cc2)cs1)C1=COCCO1`, the Potency is 9.2 µM (active) and the cell number change was -17.4%.
As for `O=[N+]([O-])c1cccc(-c2ccc(C(=S)N3CCOCC3)o2)c1`, the “lipid storage change, negative = inhibition” value is -17.7% (inactive) and the cell number change is 15.8%.
For the molecule `Cn1nc([N+](=O)[O-])nc1Sc1ccc(Cl)cc1`, the “lipid storage change, negative = inhibition” value was -10.4% (inactive) and the cell number change was found to be 9.49%.
In the case of `COCCN(C(=O)CCC(=O)Nc1cc(C)on1)C(C(=O)NC1CCCC1)c1ccccc1C` (centres undefined), the “lipid storage change, negative = inhibition” value was 7.32% (inactive) and the cell number change was 7.81%.
Take `O=C1Nc2ccc(Cl)cc2C(C#CC2CC2)(C(F)(F)F)O1` (centres undefined): the Potency is 9.2 µM (active) and the cell number change is -25.6%.
Regarding `CC(C)N(C(=O)c1ccc2nc(-c3ccccc3)c(-c3ccccc3)nc2c1)C(C)C`, the Potency is 1.64 µM (active) and the cell number change is -9.21%.
Take `CCC1Sc2ccc(S(=O)(=O)CCC(=O)NCc3ccc(C)o3)cc2NC1=O` (centres undefined): the molecule was called inactive and the cell number change was determined as -1.81%.
In the case of `COC(=O)c1ccc(C(=O)OCCCc2nc3ccc(N)cc3[nH]2)cc1`, the “lipid storage change, negative = inhibition” value was 15.8% (inactive) and the cell number change amounted to 2.42%.
On to `Cc1cccc(Cc2c(C)[nH]c(=O)c(C#N)c2C)c1`, for which the cell number change is -1.36% and the lipid storage change, negative = inhibition was -17.3% [at 9.22 µM] (inactive).
Regarding `Cc1cccc(Cn2c(N(C)CCO)nc3c2c(=O)[nH]c(=O)n3C)c1`, the “lipid storage change, negative = inhibition” value is 7.8% (inactive) and the cell number change turned out to be 28.6%.
In the same order, the values of `COc1cccc(/C=N/N(C)C2=NS(=O)(=O)c3ccccc32)c1O` are 1.01% (inactive) and 12.6%.
`COC(=O)Nc1c(C(=O)OC)cc(OC)c(OC)c1OC`: the Potency is 16.4 µM (active) and the cell number change is -8.23%.
For the molecule `O=C(N/N=C/c1ccccc1Cl)c1cccc(F)c1`, the “lipid storage change, negative = inhibition” value is 13.9% (inactive) and the cell number change is 0.333%.
Regarding `CCc1nc2ccccc2n1CCC(=O)O`, the molecule was called inactive and the cell number change amounted to -14.7%.
Take `O=C(Nc1ccc(NC(=O)c2ccc(Cl)c(S(=O)(=O)N3CCOCC3)c2)cc1)c1ccccc1`: the “lipid storage change, negative = inhibition” value is 13.6% (inactive).
For `CC1=[N+](CC(=O)NC(C)(C)C)CCc2ccccc21`, the molecule was classed as inactive and the cell number change is -0.377%.
On to `CC(=O)N1CCN(c2ccccc2NC(=O)COc2cc(C)cc(C)c2)CC1`, for which the “lipid storage change, negative = inhibition” value is -100% (inactive) and the cell number change was found to be 13.5%.
In the same order, the values of `O=C(c1ccc(N2C(=O)C3CC=C(Cl)CC3C2=O)cc1)N1CCOCC1` (centres undefined) are -4.16% (inactive) and 30%.
In the case of `CN(Cc1cccc(F)c1)C(=O)c1cc(S(=O)(=O)N2CCOCC2)ccc1N1CCCC1`, the “lipid storage change, negative = inhibition” value is 2.59% (inactive) and the cell number change is -6.74%.
For the molecule `NS(=O)(=O)c1ccc(NC(=S)NC(=O)c2cccs2)cc1`, the “lipid storage change, negative = inhibition” value is -5.53% (inactive) and the cell number change was -5.36%.
In the same order, the values of `Cc1nc2cc(C(=O)OCC(=O)Nc3cccc(Cl)c3)ccc2n1-c1ccccc1` are 9.16% (inactive) and 16.2%.
Take `COc1ccc(NC(=O)CN(C)C(=O)c2cn(-c3ccccc3)nc2-c2ccc(F)cc2)cc1`: the result was inactive and the cell number change came to -10.6%.
`CC(=O)c1ccc(OCc2cc(C(=O)N(C)Cc3cc(C)no3)no2)cc1`: the outcome was inactive and the cell number change was -2.95%.
With `COC(=O)c1ccccc1N1CCS(=O)(=O)CC1`, the Potency is 16.4 µM (active) and the cell number change is -18.8%.
For the molecule `Cc1ccc(-c2nnc(N3CCCCC3)c3ccccc23)cc1`, the “lipid storage change, negative = inhibition” value was -16.3% (inactive) and the cell number change was -9.5%.
In the case of `CC1(C)CC(=O)C(C=NCCN2CCN(CCc3ccccc3)CC2)=C(O)C1`, the “lipid storage change, negative = inhibition” value is 1.55% (inactive).
`Cn1cc(/C=C/C(=O)N2CCCC(C(=O)c3cccc4ccccc34)C2)cn1` (centres undefined): the “lipid storage change, negative = inhibition” value was -4.39% (inactive) and the cell number change is 8.66%.
